# The campaign covered roughly 310,000 compounds. About 14,000 (4.5%) showed an effect of 50% or more. The effect is printed as a negative number. Shown is part of a subset that was picked to be rich in strong results.
# Biological target: human ether-à-go-go-related gene (hERG) potassium channel (human, UniProt Q12809)
# Assay: primary screen, population patch clamp on CHO cells stably expressing hERG; higher = less effect of the substance
# 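Note: peak tail current of the secondary pulse compared with the same well before compound.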
# Sequence of human ether-à-go-go-related gene (hERG) potassium channel (Q12809 whole entry, looked up): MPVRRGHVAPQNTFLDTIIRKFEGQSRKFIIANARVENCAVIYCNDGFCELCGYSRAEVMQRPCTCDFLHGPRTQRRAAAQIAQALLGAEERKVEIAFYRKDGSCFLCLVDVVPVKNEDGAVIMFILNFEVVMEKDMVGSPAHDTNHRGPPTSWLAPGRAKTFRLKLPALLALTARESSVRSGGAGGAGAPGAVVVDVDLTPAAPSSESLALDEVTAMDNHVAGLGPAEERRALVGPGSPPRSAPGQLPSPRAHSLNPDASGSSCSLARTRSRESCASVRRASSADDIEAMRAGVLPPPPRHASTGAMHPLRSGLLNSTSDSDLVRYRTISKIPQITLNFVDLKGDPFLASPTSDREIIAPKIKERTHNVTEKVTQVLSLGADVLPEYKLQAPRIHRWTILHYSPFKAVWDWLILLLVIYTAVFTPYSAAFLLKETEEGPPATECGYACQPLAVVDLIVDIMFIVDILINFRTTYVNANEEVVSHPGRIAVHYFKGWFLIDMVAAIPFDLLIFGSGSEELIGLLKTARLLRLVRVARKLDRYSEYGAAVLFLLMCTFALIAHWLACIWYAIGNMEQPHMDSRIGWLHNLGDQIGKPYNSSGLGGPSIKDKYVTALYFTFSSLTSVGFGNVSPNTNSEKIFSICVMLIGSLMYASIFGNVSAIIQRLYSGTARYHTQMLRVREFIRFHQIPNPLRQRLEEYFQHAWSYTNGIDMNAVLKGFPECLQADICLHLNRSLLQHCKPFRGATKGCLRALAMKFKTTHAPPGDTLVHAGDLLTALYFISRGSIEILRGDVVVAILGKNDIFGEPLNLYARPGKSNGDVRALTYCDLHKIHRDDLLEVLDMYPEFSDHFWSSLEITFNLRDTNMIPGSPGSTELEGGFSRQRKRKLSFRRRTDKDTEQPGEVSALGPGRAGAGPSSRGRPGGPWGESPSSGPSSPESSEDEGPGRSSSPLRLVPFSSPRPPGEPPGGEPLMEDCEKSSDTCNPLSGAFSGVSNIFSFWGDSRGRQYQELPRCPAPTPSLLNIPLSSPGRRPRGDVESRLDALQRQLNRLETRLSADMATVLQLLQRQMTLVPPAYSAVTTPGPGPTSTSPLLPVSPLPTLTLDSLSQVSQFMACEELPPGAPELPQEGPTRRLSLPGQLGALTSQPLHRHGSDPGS
row,SMILES,"hERG current change (%, negative = inhibition) at 10uM"
1,Cn1c(SCc2nc3ccccc3[nH]2)nnc1-c1cnccn1,10.2%
2,Cc1ccc2cc(CN(CCN3CCCC3)C(=O)Nc3ccc(F)cc3)c(=O)[nH]c2c1C,-70.7%
3,Cc1sc2cc3c(c(C(=O)c4ccccc4)[n+]2c1C)-c1cccc2cccc-3c12.[Br-],-77.1%
4,CN(C)CCCNC(=O)/C(=C/c1ccc(-c2ccc([N+](=O)[O-])cc2)o1)NC(=O)c1ccccc1,-73.6%
5,COc1ccc(NS(=O)(=O)c2cccc(C(=O)NCC3CCCO3)c2)cc1 (centres unmarked),-0.415%
6,CCOC(=O)c1nn(-c2ccc(C)cc2)c(=O)cc1OCC(=O)Nc1cccc(OC)c1,1.6%
7,COc1ccc(S(=O)(=O)N2N=C(c3ccc(NS(C)(=O)=O)cc3)CC2c2ccco2)cc1 (centres unmarked),-74.2%
8,CCc1ccc(OCC(=O)N/N=C/c2cc([N+](=O)[O-])ccc2N2CCOCC2)cc1,-14.6%
9,COc1ccc(CN2CCn3ncc(C(=O)Nc4cccc(C)c4)c3C2=O)cc1,6.5%
10,COC(=O)c1cc(NC(=O)c2cccnc2)ccc1N1CCOCC1,13.9%
11,COc1cccc(C(=O)Nc2c(C)n[nH]c2C)c1,-0.143%
12,C=CCc1cccc(/C=N/NC(=O)CNc2ccccc2)c1O,-2.16%
13,CC(Oc1ccc(F)cc1)C(=O)Nc1nc(-c2ccccn2)cs1 (centres unmarked),-76.3%
14,O=C(CN1CC=C(c2ccccc2)CC1)Nc1c(Cl)cccc1Cl,4.21%
15,COc1cc(Br)cc(/C=C/c2ccc3cccc(O)c3n2)c1OC,11.4%
16,Cc1cccc(NC(=O)CN2CCN(C(=O)C3CCCO3)CC2)c1C (centres unmarked),9.91%
17,O=C(CN1CCC(NC(=O)Nc2ccccc2)CC1)Nc1ccc([N+](=O)[O-])cc1,-64.4%
18,Cc1cc(O)c(NC(=O)c2ccc(Br)o2)cc1C,-7.04%
19,O=C(C1CCC(=O)N(C2CCCCCC2)C1)N1CCN(c2ccccc2Cl)CC1 (centres unmarked),-42.9%
20,Br.COc1ccc(C2=CSC3=NCCN23)cc1Br,-50.7%
21,O=C(NCCc1ccccc1)c1ccc(NCC2CCCO2)c([N+](=O)[O-])c1 (centres unmarked),-68.9%
22,COc1ccc(CCC(C)NCCc2ccccc2)cc1 (centres unmarked),-29.6%
23,Cc1ccc(N2CC(C(=O)NC3CC3)CC2=O)cc1Cl (centres unmarked),10%

row,SMILES,"hERG current change (%, negative = inhibition) at 10uM"
1,CCOc1ccc(NC(=O)CN(C)C(=O)c2cc(S(=O)(=O)N(C)C)ccc2N2CCCC2)cc1OCC,6.11%
2,CC(C)CNC(=O)c1ccccc1NC(=O)CCSc1ccccc1,-17.6%
3,O=c1[nH]c2cc3c(cc2cc1CN(Cc1cccnc1)C(=S)NCc1ccco1)OCO3,-52.5%
4,CCCOc1ccccc1N/C(N)=N/c1nc(C)cc(C)n1,-85.8%
5,CCN(CC)c1ccc(NC(=S)NCC2CCCO2)cc1 (centres unmarked),7.83%
6,COc1ccc(CN2CCN(C(=O)c3cc(C4CC4)nn3-c3ccccc3)CC2)cc1F,-48.6%
7,Cc1ccc(C(=O)NNC(=O)C(C)Oc2ccc3ccccc3c2)o1 (centres unmarked),-13.2%
8,Cc1cc(C)cc(N(CC(=O)N2CCC(C)CC2)S(=O)(=O)c2ccccc2)c1,-70.3%
9,O=C(OCC(=O)N1CCN(C(=O)c2ccco2)CC1)c1cc(-c2ccc(F)cc2)nc2ccccc12,-59.4%
10,O=C(Nc1ccc(C(F)(F)F)cc1)C1(c2ccccc2)CC1,-15.2%
11,CN(C)c1ccc(C(c2ccc(N(C)C)cc2)c2ccc([N+](=O)[O-])cc2)cc1,3.74%
12,COc1ccc(CCNC(=O)c2cc(S(=O)(=O)N(C)C)ccc2N2CCCC2)cc1OC,5.99%
13,O=C(c1ccc2c3c(cccc13)CC2)C1CCCN(C(=O)c2cccnc2)C1 (centres unmarked),-19.4%
14,Cc1ccc2c(c1)N(C(=O)CCC(=O)N1CCN(c3cccc(C)c3C)CC1)CCO2,-18.7%
15,CCN(CC)CCNC(=O)c1cc(-c2ccc(Br)s2)nc2ccccc12,-9.2%
16,Cc1cc(NS(=O)(=O)c2ccc(NC(=O)c3ccc(Cl)cc3Cl)cc2)no1,24.4%
17,Cc1ccc(S(=O)(=O)N(C)CC(=O)N(CC(C)C)C2CCS(=O)(=O)C2)cc1 (centres unmarked),-2.85%
18,C=CCNC(=O)c1cc(-c2cccnc2)nc2ccccc12,-34.7%
19,Cc1ccc2nc(SCC(=O)Nc3ccc4c(c3)CCC4)[nH]c2c1,8.84%
20,O=C(NCc1ccccn1)Nc1ccc(Cl)cc1,13.9%
21,CCOCCCNc1ncnc2c1nc1n2CCCC1,17.2%
22,COc1cc(NS(=O)(=O)c2ccc(NC(=S)NC(=O)c3ccc(F)cc3)cc2)nc(OC)n1,3.73%
23,Cc1cc(C)cc(OCC(=O)O/N=C(\N)c2ccccc2Cl)c1,-13.6%

row,SMILES,"hERG current change (%, negative = inhibition) at 10uM"
1,CC1(C)Cc2c(sc(NC(=O)COc3ccc(Cl)cc3)c2C(N)=O)C(C)(C)N1,0.951%
2,O=C(CCn1nnc2ccccc21)N1CCC(O)(c2cccc(F)c2)CC1,4.12%
3,CCN(CC)CCN1C(=O)c2ccccc2NC1c1ccc(C)cc1 (centres unmarked),-66.1%
4,CCCCc1cc(=O)oc2c(C)c(OCC(=O)N3CCCC3)ccc12,-64.8%
5,Cl.NS(=O)(=O)c1ccc(CCNCC#Cc2ccccc2)cc1,-21.6%
6,CCCN1C2CCCC1CC(NC(=O)c1ccccc1OCC)C2 (centres unmarked),-47.2%
7,CN(C(=O)CSc1nnc(-c2ccc(Cl)cc2)n1CC1CCCO1)C1CCS(=O)(=O)C1 (centres unmarked),-0.671%
8,C=CCN(c1ccccc1)S(=O)(=O)c1ccc2c(c1)NC(=O)C(C)C(=O)N2 (centres unmarked),-4.47%
9,CC(C)(C)OC(=O)N1CCC[C@H]1c1nnc(SCc2ccccc2Cl)o1,-5.07%
10,COC(=O)c1c(SCC(=O)NC2CCCCC2)[nH]c2ccccc2c1=O,-0.717%
11,CC(C)N(C(=O)Cn1c(SCC(=O)NCc2ccc3c(c2)OCO3)nc2ccccc21)C(C)C,-34.1%
12,O=C(NCc1ccccc1)C1C(=O)N(Cc2ccccc2)C(=O)C1C1(O)CCCC1 (centres unmarked),2.87%
13,CN(C)S(=O)(=O)c1cccc(-c2cn3ccccc3n2)c1,-2.91%
14,CC(=O)c1ccc(NC(=O)CSc2nnc3ccc(-c4ccccn4)nn23)cc1,-10.5%
15,Cc1ccc(N2CC(C(=O)OCc3nc(N)nc(Nc4ccccc4C)n3)CC2=O)cc1 (centres unmarked),-32.8%
16,Cc1cccc(NC(=O)CSc2nc3ccccc3c3nc(CCc4c(C)n[nH]c4C)nn23)c1,-9.44%
17,Cc1nc(NCCc2ccc(S(N)(=O)=O)cc2)c2c(C)c(C)sc2n1,4.01%
18,O=C(NC1CCN(Cc2ccc(Cl)cc2)CC1)c1cn(-c2ccccc2)nc1-c1cccnc1,-75.1%
19,C=CCn1c(SC2CCOC2=O)nc2sc(C)c(C)c2c1=O (centres unmarked),-11.2%
20,O=C(NNC(=O)c1ccc([N+](=O)[O-])cc1)c1ccc(F)cc1,6.25%
21,COC(=O)C1CCN(CC(=O)Nc2cc(Cl)ccc2OC)CC1,-19%
22,COc1cccc(-c2nc3n(n2)C(c2cccs2)C(C(=O)Nc2cccnc2)=C(C)N3)c1 (centres unmarked),-72.3%
23,C=C[C@H]1CN2CC[C@H]1C[C@H]2[C@H](O)c1ccnc2ccccc12,-34%

row,SMILES,"hERG current change (%, negative = inhibition) at 10uM"
1,CC(=O)Nc1ccc(S(=O)(=O)NCCC(=O)OCc2ccc([N+](=O)[O-])cc2)cc1,-57.4%
2,CC(/C=C/c1ccco1)=N/NC(=O)OC(C)(C)C,3.46%
3,CC(=O)NC(Cc1cccc(F)c1)C(=O)NC1CCN(C(=O)c2ccc(C)cc2)CC1 (centres unmarked),33%
4,COc1ccc(C2=Nc3ccc(C)cc3C(c3ccccc3)N2CC(=O)NN)cc1 (centres unmarked),-23.2%
5,O=[N+]([O-])/C=C/c1ccc2c(ccn2Cc2ccccc2)c1,15.8%
6,CC1CCN(CC(=O)Nc2nccs2)CC1,13.6%
7,Cc1cc(NC(=O)CSc2ccc3nnc(CCNS(=O)(=O)c4ccccc4)n3n2)no1,15.6%
8,C=CCn1c(SCC(=O)NC(=O)NC2CCCC2)nnc1C1CCCCC1,3.7%
9,CC1=NNC(=O)C1CCC(=O)N/N=C\c1ccccc1[N+](=O)[O-] (centres unmarked),0.38%
10,COc1ccccc1C(C#N)N1N=C(C)CC1c1ccccc1 (centres unmarked),1.69%
11,O=C1CCc2ccccc2N1,16.5%
12,O=C(c1cccs1)N1CCCC(c2nc3c(nnn3Cc3cccc(Cl)c3)c(=O)[nH]2)C1 (centres unmarked),-36.6%
13,CCN(CC)CCCn1c(=S)[nH]c2cc(OC)c(OC)cc2c1=O,-2.6%
14,O=C(CSc1nc2ccccc2s1)N1N=C(c2cccs2)CC1c1ccc(F)cc1 (centres unmarked),0.782%
15,CN1CCN(C(=O)/C(=C/c2ccco2)NC(=O)c2ccccc2)CC1,-67.6%
16,CCC(=O)c1ccc(N2CCN(C(=O)Cc3ccccc3)CC2)c(F)c1,-36.5%
17,O=C1Nc2ccccc2C1(O)c1ccccc1O (centres unmarked),34.6%
18,CCc1ccccc1N1CN(Cc2cccnc2)CNC1=S,3.35%
19,CC(=O)NC(CC(=O)OCc1ccc([N+](=O)[O-])cc1)c1ccccc1 (centres unmarked),-63.1%
20,O=C(N/N=C1\CCS(=O)(=O)c2ccc(F)cc21)c1ccc([N+](=O)[O-])cc1,-19.6%

# Source: article PMC4336329 (PLoS ONE, 2015)
